Structures are written as SMILES. Screen size: about 410,000 compounds; about 1,200 (0.29%) were called active. Inconclusive results (about 2%) are left out. The list comes from a sample in which actives are over-represented; it also holds similar structures and randomly drawn compounds. Unmarked numbers belong to inactive results. The call rests on the fitted dose curve; in most records, active means well fitted activation curve with a large enough effect; inconclusive means small, poorly fitted or top-dose-only effect; inactive means flat fitted curve, though single readings scatter.
Potency means the concentration at half of the fitted maximal effect.

A short description of this assay: qHTS of Nrf2 Activators. Further: nearly all actives have a fitted effect of over 65% in size. On activation: % of control where 0% means no effect. The conditions noted are these: AREc32 ARE-luciferase reporter (MCF7-derived line), luminescence, 24 h; series mostly up to 46.1 µM; activation: at the top concentration. From the text: Many diseases have some form of oxidative stress injury and ties to inflammation, causing a host of problems for the patient. The antioxidant response element (ARE) plays an important role in alleviating the harmful effects of oxidative stress. The antioxidant response element (ARE) is a transcriptional regulatory element involved in the activation of genes coding for a number of antioxidant proteins and detoxifying enzymes. These enzymes work in concert to protect tissues from oxidative insults and chemical toxicities in human hepatocytes and immune cells. The protective effects of ARE activation are primarily triggered through Nrf2 (NF-E2-related factor) binding to and activating AREs. It is known that Nrf2 controls the production of over 250 antioxidant and detoxification proteins (Hu et al., 2006), thereby protecting tissues by increasing cellular antioxidant content and suppressing inflammatory signaling pathways. The transcription factor Nrf2 is a central link between oxidative chemicals, such as phenolic antioxidants and electrophilic compounds, and the activation of ARE. Nrf2 levels are constitutively low as a consequence of its interaction with Keap1, which targets its degradation (Zipper and Mulcahy, 2002). Electrophiles react with key cysteine residues in Keap1, releasing Nrf2 and allowing its translocation to the nucleus. Once within the nucleus, Nrf2 complexes with coactivators such as p300, and binds to the AREs to induce gene transcription of cytoprotective enzymes, resulting in the prevention of toxicity. Activation of Nrf2 protects tissues by increasing cellular antioxidant content and suppressing inflammatory signaling pathways. Identifying novel and potent Nrf2 activators by using the AREc32 cell line to detect ARE activation by small molecules will lead to the identification and development of probes to study protective pathways in multiple tissues. These specific probes are essential to study the ARE pathway, and eventually to determine whether this pathway does activate genes that could protect against a host of diseases, including cardiovascular diseases, obesity, diabetes, Alzheimer's, and Parkinson's disease.
This project's aim is to identify novel and potent Nrf2 activators by using the AREc32 cell line to detect ARE activation by small molecules, which will lead to the identification and development of probes to study the ARE pathway.
NIH Chemical Genomics Center [NCGC]
NIH Molecular Libraries Probe Centers Network [MLPCN]
Assay Submitter (PI): Curtis Klaassen, University of Kansas Medical Center
5 uL of 1000 cells/well of AREc32_Fluc cells are seeded into 1536-well plate in OPTI-MEM medium with 5% FBS. The plates are incubated overnight at 37 deg C with 5% CO2. Then through pin tool transfer, 23 nL of compounds are added to each well before a 24 hr incubation at 37 deg C with 5% CO2. After the addition of 2.5 uL of Steady-Glo. the plates are kept at RT for 30 min, before they are read on the ViewLux.
A general note: qHTS replaces the single test concentration by a dilution series.
In the case of `S=c1[nH]nc(-c2cc(-c3ccsc3)n[nH]2)n1-c1ccccc1`, the Potency was 8.91 µM (active).

In the case of `O=C(c1cnc(Cl)c(Cl)c1)N1CCN(S(=O)(=O)c2ccc(F)cc2)CC1`, the “activation” value was 0.398%.

For the compound `COc1ccc2oc(=O)c(-c3cn4c(n3)sc3cc(OC)ccc34)cc2c1`, the “activation” value is 0.368%.

`Cc1cc(C)cc(NC(=O)c2cnc3sc(N4CCCC4)nn3c2=O)c1`: the “activation” value was 0.541%.

Regarding `Cc1ccccc1OCC(=O)Nc1c(C(=O)Nc2ccccc2F)oc2ccccc12`, the “activation” value is -0.295%.

As to `Cc1cc(C)c(-c2n[nH]c3c2C(c2ccccc2F)N(CCO)C3=O)c(O)c1` (stereo unspecified), the “activation” value was 3.93%.

With `O=C(CSc1n[nH]c(=O)n1-c1ccccc1)Nc1ccccc1C(F)(F)F`, the “activation” value is 0.332%.

As for `CCc1cccc(NC(=O)COC(=O)C2CCN(c3ccc(C(F)(F)F)cn3)CC2)c1`, the “activation” value is -0.0951%.

As to `Cc1ccccc1NC(=O)c1cnn(-c2ccccc2)c1NC(=O)c1ccco1`, the “activation” value is 0.175%.

In the case of `Cc1ccc2c(N)c(C(=O)c3ccccc3)sc2n1`, the Potency was 8.91 µM (active).

For `Cc1cccc(NC(=O)CSc2nnc(CNC(=O)c3cccc(C)c3)n2-c2ccccc2)c1`, the “activation” value was -0.11%.

With `CCCNC(=O)CCC(=O)N1Cc2ccccc2Oc2ncccc21`, the “activation” value was -0.631%.

On to `CC1CCCCN1Cc1c(O)ccc2c(=O)c(-c3cccc(Cl)c3)c(C(F)(F)F)oc12` (stereo unspecified), for which the “activation” value was 2.18%.

With `Nc1c(C(=O)c2cccs2)sc2nsc(SCCN3CCCCC3)c12`, the Potency was 10 µM (active).

Turning to `COc1ccc(N2C(=O)CC(N3CCC(C(N)=O)CC3)C2=O)cc1` (stereo unspecified), the “activation” value was 2.6%.

On to `c1ccc(CSc2nnc(-c3ccco3)c(-c3ccco3)n2)cc1`, for which the Potency is 12.6 µM (active).

Turning to `CN(C)CCN=c1cc(-c2ccccc2)oc2ccc(Cl)cc12`, the Potency is 11.2 µM (active).

For `Cc1nnc(NC(=O)/C=C/c2ccco2)s1`, the Potency is 3.55 µM (active).

Regarding `CCc1cc2c(cc3c(=O)n(CC(=O)NCCc4ccc(OC)c(OC)c4)ncn32)s1`, the “activation” value is 0.25%.

On to `CCCN1CCc2nc(N3CCN(C)CC3)ncc2C1`, for which the “activation” value was -0.347%.

As to `CCOc1cc(-c2nnc(SCC(=O)NC3CCCCC3)nc2-c2ccc(OC)c(OCC)c2)ccc1OC`, the “activation” value is 5.21%.

Turning to `O=C1/C(=C/c2cccs2)CCC1C1CCCC1` (stereo unspecified), the “activation” value was 3.98%.

Turning to `O=C1/C(=C\c2ccc(O)cc2)CCC1CNc1ccc(Cl)cc1` (stereo unspecified), the Potency is 11.2 µM (active).

For `Cc1cc(-c2ccccc2)n2nc(-c3ccccc3)cc2n1`, the “activation” value was 12.8%.

On to `COc1ccc(Cl)cc1S(=O)(=O)N1CCC(c2ccncc2)CC1`, for which the “activation” value is 3.31%.

For `Cc1cc(NS(=O)(=O)c2ccc(NC(=O)c3ccccc3C)cc2)nc(C)n1`, the “activation” value was -0.564%.

In the case of `COc1ccc([N+](=O)[O-])cc1NC(=O)COC(=O)/C=C/c1ccco1`, the Potency was 11.2 µM (active).

Regarding `CCN(CC)c1ccc(NC(=O)CN2C(=O)c3cccnc3Oc3ccc(Cl)cc32)c(C)c1`, the “activation” value is -0.609%.

`COc1ccc(Br)cc1CN(C)CC(=O)Nc1cc([N+](=O)[O-])ccc1OC`: the “activation” value is 0.584%.

Consider `O=C(CSc1nc2ccc([N+](=O)[O-])cc2[nH]1)c1ccc(Cl)cc1`, for which the Potency was 11.2 µM (active).

`CCOc1ccc(CC(=O)NCCc2csc3nc(-c4ccccc4F)nn23)cc1`: the “activation” value was 3.54%.

Regarding `COc1cc(Cl)c(NC(=O)CC(C)S(=O)(=O)c2cc3c(cc2C)NC(=O)CO3)c(OC)c1` (stereo unspecified), the “activation” value is 3.6%.

Regarding `CCC1C/C(=C/c2cccs2)C(=O)/C(=C/c2cccs2)C1` (stereo unspecified), the Potency is 5.62 µM (active).

Regarding `CCC(CC)c1nnc(NC(=O)C2=COCCO2)s1`, the “activation” value was 2.51%.

Turning to `Cc1nc(-c2ccccc2)sc1-c1nc(-c2ccccc2)ncc1S(=O)(=O)c1ccccc1`, the “activation” value was 0.0302%.

For the compound `O=C(COC(=O)/C=C/c1ccc2c(c1)OCO2)NC1CCS(=O)(=O)C1` (stereo unspecified), the “activation” value was 5.37%.

For the compound `Cc1n[nH]c(=O)n1-c1ccc(Oc2ccccc2)cc1`, the “activation” value was -0.567%.

For the compound `CCOC(=O)c1ccc(NC(=O)c2csc3c2CCCCC3)cc1`, the “activation” value was 0.682%.

In the case of `O=S(=O)(c1cccs1)N1CCc2ccccc2C1`, the “activation” value is -0.41%.

Turning to `Fc1ccc(CSc2nnc(-c3cc4c(s3)-c3ccccc3CC4)o2)cc1`, the “activation” value is 4.69%.

With `Cc1nc(N)sc1-c1ccccc1`, the “activation” value is 8.19%.

`Cc1ccc(-c2noc(-c3nnn(-c4cccc(C(F)(F)F)c4)c3N)n2)cc1`: the “activation” value is -0.844%.

For `CN(C(=O)c1ccccc1)c1nccnc1C#N`, the “activation” value was -0.11%.

Regarding `NC(=O)COC(=O)/C=C/c1ccc2ccccc2n1`, the Potency was 15.8 µM (active).

With `COc1ccc(-c2nc3scc(CCNS(=O)(=O)c4cc(F)ccc4OC)n3n2)cc1OC`, the “activation” value was 10.4%.

`Cc1cc2nc(-c3ccc(NC(=O)c4cc5ccccc5o4)cc3)oc2cc1C`: the “activation” value is -0.225%.

In the case of `Cc1cc(C(=O)NCCc2ccc(Cl)cc2)c(C)o1`, the “activation” value was 0.668%.

On to `O=S(=O)(c1ccc(C2CCCCC2)cc1)N1CCN(c2ccc(Cl)c(Cl)c2)CC1`, for which the “activation” value was -0.996%.

For `O=C(Nc1nc2c(s1)CCCC2)c1ccccc1F`, the “activation” value is -0.692%.

For the compound `O=S(=O)(c1ccc(F)cc1)N1CCN(Cc2ccccc2C(F)(F)F)CC1`, the “activation” value was -0.452%.

`O=C(NCc1ccc2c(c1)CCN2C(=O)c1ccccc1)Nc1cc(F)ccc1F`: the “activation” value was 0.064%.

Values taken from PubChem BioAssay AID624171 (National Center for Advancing Translational Sciences (NCATS), 2012).
